Experimental data as given in PubChem BioAssay (NCI).
About 83,000 compounds went through this panel and 20% of them were active in at least one assay; those are over-represented in the sample as a whole.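 Single-concentration screen, 48 h exposure, 96-well plates. Endpoint: percent growth. Below 10 = active.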 The source made the active and inactive calls.

Legend:
Assay in all cases: NCI-60 one-dose screen, 48 h (100 = growth as untreated, 0 = no growth, -100 = all killed)
Conditions in all cases: 10 µM unless noted
NCI-H23 lung = tested on: NCI-H23 lung
NCI-H226 lung = tested on: NCI-H226 lung
NCI-H322M lung = tested on: NCI-H322M lung
HOP-62 NSCLC = tested on: HOP-62 NSCLC
NCI-H460 lung = tested on: NCI-H460 lung
HOP-92 NSCLC = tested on: HOP-92 NSCLC
NCI-H522 lung = tested on: NCI-H522 lung
A549/ATCC NSCLC = tested on: A549/ATCC NSCLC
786-0 renal = tested on: 786-0 renal
COLO 205 colon = tested on: COLO 205 colon
DU-145 prostate = tested on: DU-145 prostate
MALME-3M melanoma = tested on: MALME-3M melanoma
MDA-MB-231 breast = tested on: MDA-MB-231 breast
RXF 393 renal = tested on: RXF 393 renal
SF-268 CNS = tested on: SF-268 CNS
SF-295 CNS = tested on: SF-295 CNS
SF-539 CNS = tested on: SF-539 CNS
UACC-257 melanoma = tested on: UACC-257 melanoma
K-562 leukemia = tested on: K-562 leukemia

Measured: growth

CCCCCCNC(=O)c1cc(NCc2cc(O)ccc2O)ccc1O
inactive: NCI-H23 lung 87.5% | NCI-H226 lung 92.3% | NCI-H322M lung 89.2% | HOP-62 NSCLC 70.9% | NCI-H460 lung 94.5% | HOP-92 NSCLC 24% | A549/ATCC NSCLC 70.5% | 786-0 renal 45.9% | COLO 205 colon 96.9% | DU-145 prostate 92.6% | MALME-3M melanoma 67.4% | MDA-MB-231 breast 45.2% | RXF 393 renal 37.4% | SF-268 CNS 53.8% | SF-295 CNS 95.8% | SF-539 CNS 11.8% | UACC-257 melanoma 56.1%
active: NCI-H522 lung -62.3%

COc1ccc(N(C)c2nc(Cl)nc3cnn(C)c23)cc1
active: NCI-H226 lung 1% | NCI-H460 lung 7.51% | NCI-H522 lung -27.6% | 786-0 renal 8.74% | COLO 205 colon -68.3% | DU-145 prostate 7.13% | SF-539 CNS -9.34%
inactive: NCI-H23 lung 34.4% | NCI-H322M lung 34.1% | HOP-62 NSCLC 21.9% | HOP-92 NSCLC 28.6% | A549/ATCC NSCLC 10.8% | MALME-3M melanoma 75.3% | MDA-MB-231 breast 19.2% | RXF 393 renal 44.8% | SF-268 CNS 29.1% | SF-295 CNS 17.9% | UACC-257 melanoma 38.1%

COc1ccc2cc(-c3ccc(C(=O)NN)c(C)n3)ccc2c1
inactive: NCI-H23 lung 95.5% | NCI-H226 lung 103% | NCI-H322M lung 94.6% | HOP-62 NSCLC 101% | NCI-H460 lung 104% | HOP-92 NSCLC 96.2% | NCI-H522 lung 69.8% | A549/ATCC NSCLC 93.1% | 786-0 renal 95.1% | COLO 205 colon 104% | DU-145 prostate 103% | MALME-3M melanoma 92.5% | MDA-MB-231 breast 97.4% | RXF 393 renal 113% | SF-268 CNS 91.9% | SF-295 CNS 99% | SF-539 CNS 103% | UACC-257 melanoma 99.6%

N#Cc1c(N)nc2c(nnn2-c2cccc(C(F)(F)F)c2)c1N
inactive: NCI-H23 lung 86.6% | NCI-H226 lung 92.4% | NCI-H322M lung 89.8% | HOP-62 NSCLC 80.5% | NCI-H460 lung 95.9% | HOP-92 NSCLC 77.6% | NCI-H522 lung 75.2% | A549/ATCC NSCLC 78% | 786-0 renal 101% | COLO 205 colon 104% | DU-145 prostate 99% | MALME-3M melanoma 121% | MDA-MB-231 breast 78.3% | RXF 393 renal 92.7% | SF-268 CNS 91.9% | SF-295 CNS 95.6% | SF-539 CNS 96.9% | UACC-257 melanoma 103%

COc1cc(NC(=O)c2cc(O)c(CC=C(C)C)c(O)c2)cc2c1O[C@]1(C)CC[C@@H](O)C(C)(C)[C@H]1C2
active: HOP-92 NSCLC -0.592% | NCI-H522 lung 8.19% | 786-0 renal 1.24% | COLO 205 colon -28.8% | RXF 393 renal -23.6% | SF-295 CNS -49.6% | SF-539 CNS -34.6%
inactive: NCI-H23 lung 39% | NCI-H226 lung 79.4% | NCI-H322M lung 67.9% | HOP-62 NSCLC 31.4% | NCI-H460 lung 27.2% | A549/ATCC NSCLC 40.3% | DU-145 prostate 42.8% | MALME-3M melanoma 43.9% | MDA-MB-231 breast 32.8% | SF-268 CNS 42% | UACC-257 melanoma 36.3%

CC(=O)c1ccc2c(c1)CCN2
inactive: NCI-H23 lung 102% | NCI-H226 lung 102% | NCI-H322M lung 101% | HOP-62 NSCLC 96.8% | NCI-H460 lung 117% | HOP-92 NSCLC 82.5% | NCI-H522 lung 91% | A549/ATCC NSCLC 98% | 786-0 renal 108% | COLO 205 colon 102% | DU-145 prostate 104% | K-562 leukemia 111% | MDA-MB-231 breast 96.1% | RXF 393 renal 107% | SF-268 CNS 98.9% | SF-295 CNS 125% | SF-539 CNS 101% | UACC-257 melanoma 104%

Cc1ccc(-n2nnc(C3=NCCc4c3[nH]c3ccc(Cl)cc43)c2C)cc1
inactive: NCI-H23 lung 80.6% | NCI-H226 lung 76.2% | NCI-H322M lung 85% | HOP-62 NSCLC 72.2% | NCI-H460 lung 72.5% | HOP-92 NSCLC 76.4% | NCI-H522 lung 30.9% | A549/ATCC NSCLC 41.3% | 786-0 renal 78.2% | COLO 205 colon 101% | DU-145 prostate 87.3% | MALME-3M melanoma 98.3% | MDA-MB-231 breast 80.4% | RXF 393 renal 102% | SF-268 CNS 80.6% | SF-295 CNS 70.6% | SF-539 CNS 92.9% | UACC-257 melanoma 57.9%

CCOC(=O)c1nnn(C(Cc2ccccc2Cl)C(=O)OCC)c1C (configuration not stated)
inactive: NCI-H23 lung 105% | NCI-H226 lung 103% | NCI-H322M lung 108% | HOP-62 NSCLC 93.4% | NCI-H460 lung 101% | HOP-92 NSCLC 93.5% | NCI-H522 lung 68.9% | A549/ATCC NSCLC 82.6% | 786-0 renal 102% | COLO 205 colon 105% | DU-145 prostate 109% | MALME-3M melanoma 117% | MDA-MB-231 breast 104% | RXF 393 renal 109% | SF-268 CNS 111% | SF-295 CNS 111% | SF-539 CNS 107% | UACC-257 melanoma 83.6%

COc1cc2oc(-c3cccc(C(=O)Nc4ccc(C)cc4)c3)cc(=O)c2c(OC)c1OC
active: NCI-H522 lung 6.72% | COLO 205 colon 1.73% | RXF 393 renal -7.43% | SF-295 CNS -47%
inactive: NCI-H23 lung 44.6% | NCI-H226 lung 62.5% | NCI-H322M lung 51.1% | HOP-62 NSCLC 22.1% | NCI-H460 lung 24.9% | HOP-92 NSCLC 22% | A549/ATCC NSCLC 33.8% | 786-0 renal 22.1% | DU-145 prostate 48.2% | K-562 leukemia 28% | MALME-3M melanoma 27.3% | SF-268 CNS 57.7% | SF-539 CNS 45.8% | UACC-257 melanoma 29.9%
